From the supplement of paper PMC6555819

How the values were obtained:
Experiment in all cases: PBM binding z-score (relative to random genomic background probes); higher = stronger binding; sequences stand for … in GC…GCGATTGACAGCGTAGAATGAAGG
[1] = test system: RARb homodimer (NR concentration 270 nM)
How it was run: (§1)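 For binding z-scores, the reference was random background probes on custom Agilent 4×180K protein-binding microarrays. These arrays were incubated 1 h with ligand-free nuclear receptor dimers in PBS pH 7.4, 2% milk, 0.02% Triton X-100, 1 mM DTT, 0.2 mg/mL BSA and 0.4 mg/ml salmon testes DNA. Fluorescence was scanned after antibody detection of each partner (one per run) and regression-normalized.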

[2] = test system: RARg:RXRa (NR concentration 270 nM, RXRa partner concentration 90 nM)
How it was run: as §1

[3] = test system: RARg homodimer (NR concentration 270 nM)
How it was run: as §1

[4] = test system: RXRa DBDmut IVT, anti-RXR (DBD mutation: RXRa K156A/R161A, NR concentration 90 nM)
How it was run: as §1

[5] = test system: RXRa homodimer (NR concentration 180 nM)
How it was run: as §1

[6] = test system: THRa:RXRa (NR concentration 90 nM, RXRa partner concentration 90 nM)
How it was run: as §1

[7] = test system: THRa homodimer (NR concentration 90 nM)
How it was run: as §1

[8] = test system: VDR homodimer (NR concentration 270 nM)
How it was run: as §1

Row | Sequence | PBM binding z-score [1] | PBM binding z-score [2] | PBM binding z-score [3] | PBM binding z-score [4] | PBM binding z-score [5] | PBM binding z-score [6] | PBM binding z-score [7] | PBM binding z-score [8]
1 | GGAACGAGGGCAAAGTTGATCGCATCTGTCGACG | 1.19 | 1.83 | 1.8 | 2.72 | 1.92 | 1.19 | -0.32 | 1.61
2 | TCTTGTGGATCAGCAGGTTAAGAAAGCTGGCCAA | 0.366 | -0.0321 | -0.331 | 0.589 | 0.119 | 0.227 | -0.125 | 0.0128
3 | GCTACTAGTTGAAAGGGCAACCGAATGATTCTCG | 2.01 | 1.33 | 1.35 | 0.375 | 1.33 | 0.651 | -0.134 | 0.214
4 | TCATATAGGTAAAGGTGAAAGGCGAACGATATGA | 1.51 | 1.67 | 1.39 | 0.748 | 2.24 | 1.7 | -0.314 | -0.263
5 | CCTAGCAGGCCAGGGTCACTGAAGCATTTCGCTT | 2.95 | 3.32 | 2.91 | 0.172 | 3.86 | 3.07 | 1.02 | 1.19
6 | ACTTACGGGTCAACGAGGTTACAGCACGCGTATA | 3.89 | 6.06 | 5.3 | 2.37 | 6.55 | 4.46 | 1.51 | 3.71
7 | CCTACTGGGCCAAAAAGGTCATTGAGGCCGATAA | 4.37 | 4.72 | 4.17 | 0.821 | 4.63 | 3.4 | 0.793 | 3.39
8 | GCGACTGGAGCATCAGCAGGTTACCATAACTTAA | -0.0503 | -0.127 | -0.161 | -0.526 | 0.0977 | 0.179 | -0.37 | -0.639
9 | TGAATGAGGTGATAAGATCAGGGAACGTTGCAAA | -0.0418 | 0.599 | 0.324 | -0.998 | 0.631 | 1.43 | 0.185 | -0.465
10 | CTACCAAGGTGAACAAGGTCGATGATTACTATTC | 2.03 | 1.58 | 1.71 | 0.696 | 1.61 | 2.89 | 1.41 | 0.758
11 | CCTGCTAGGTCATGGTCAGATAATCTACAGTATG | 3.05 | 3.94 | 4.66 | 1.69 | 3.04 | 3.1 | 1.49 | 0.43
12 | ACTAGCAGGCCAAGTTTGGGTCACTCACACAAAG | 2.45 | 2.62 | 1.68 | 0.307 | 1.08 | 2.56 | 1.24 | 0.348
13 | CCGACCGGGGCAAAGGTTACCATACTCAGTACGA | 2.34 | 3.83 | 2.02 | 0.0663 | 4.51 | 2.47 | 0.202 | 0.185
14 | CCTTACGGGTCACTGTCAGGTTATAGCATTTGGA | 3.14 | 5.51 | 4.38 | 1.75 | 4.49 | 3.83 | 0.905 | 1.41
15 | TGACCAAGGTGAGCTGAGGTCGTTGATCCAACTC | 1.63 | 1.46 | 1.17 | -0.41 | 1.52 | 4.69 | 1.8 | 1.7
16 | TCTGCTAGGTCAACGATGATCAGCTAATCTGCTA | 2.72 | 3.81 | 4.38 | 1.04 | 2.78 | 2.64 | 0.449 | -0.153
17 | GATACAGGGTCAGCTAGAGGCCAGTGTATGGAAA | 3.64 | 6.8 | 5.06 | 1.51 | 4.25 | 2.98 | 0.265 | 0.727
18 | TTACCAAGGCGAGCTGAGGTCGTTGATCCAACTC | 0.643 | 0.197 | -0.299 | 0.038 | 0.626 | 3.13 | 1.16 | 1.49
19 | CCTAGCAGGCCAATCTGGGTCACTTAAGGCTTGA | 2.26 | 1.07 | 1.19 | -0.0983 | 0.84 | 3.93 | 0.596 | 0.132
20 | TCTATTAGTTGATTAGGGCATCCGAAACAGCGGA | 0.405 | 0.611 | 0.418 | 1.08 | 0.604 | 0.428 | 0.317 | 0.435
21 | CCTACTGGGCCAGGAAAGGTCATTGATTCAGTGA | 4.32 | 4.28 | 3.54 | -0.114 | 4.36 | 3.44 | 0.626 | 1.99
22 | TCTTGTAGATCAACAGGAGGTTCAGAAAGATCGA | -0.296 | 0.00148 | -0.0996 | 0.388 | 0.331 | 0.0407 | -1 | 0.524
23 | CAAACTAGGTCACAGGAAGGTCAAAGTCCGCATG | 5.1 | 7.79 | 7 | 2.17 | 6.07 | 4.36 | 2.46 | 3.1
24 | TCTAGTTGGTCACGGAGGTCAGACACGACGGGTA | 3.9 | 3.72 | 3.75 | 1 | 3.4 | 2.79 | 1.39 | 1.56
25 | TCTCGGAGGACACGTAAGGTCAGAGCTCGACATC | 4.02 | 3.53 | 3.84 | 1.11 | 2.47 | 4.72 | 4.18 | 1.25
26 | GCTAGTTGATCAGTAAAAGGTCACACACCGGTCG | 4.9 | 5.1 | 4.68 | 0.532 | 5.54 | 3.45 | 1.59 | 1.8

Row | Sequence | PBM binding z-score [1] | PBM binding z-score [2] | PBM binding z-score [3] | PBM binding z-score [4] | PBM binding z-score [5] | PBM binding z-score [6] | PBM binding z-score [7] | PBM binding z-score [8]
27 | CGAACTAGGTCAGAACAGGACAGAGAAGGATGAT | 1.89 | 2.45 | 3.27 | 0.331 | 1.2 | 3.39 | 0.271 | 0.244
28 | CCTCGAAGGACAACAGGAGGTCAGAGCTGCCAGA | 3.42 | 3.4 | 3.28 | 0.237 | 1.89 | 2.58 | 0.731 | 0.641
29 | ATACCAAGGTGATCGTGGGGTCGTTGATACTAAC | 1.69 | 2.14 | 0.593 | 0.817 | 2.34 | 3.15 | 1.93 | 2.92
30 | ACTATTTGTTGACTTAGGGCAACCGATACGACGC | 1.01 | 0.754 | 1.08 | 0.742 | 0.588 | 1.12 | 0.816 | 0.486
31 | CAAACTAGGTCACCGGAAGGTCAACGTCCGCATG | 5.99 | 8.58 | 8.16 | 2.07 | 7.28 | 4.63 | 3.19 | 2.78
32 | TAGCCTAGATCATTCAGGGGCCAGTATAGAAAGC | 0.182 | 0.658 | 0.249 | -0.277 | 0.341 | 0.0485 | -0.624 | -0.00416
33 | TCTAGTTGGGCACGGAGGTCACACACGACGGGTA | 4.1 | 4.07 | 3.83 | 0.548 | 4.43 | 3.34 | 1.83 | 2.63
34 | ATCTCTAGGTAAAGATAGTTCACTGAATGCAAAT | 1.54 | 1.1 | 1.18 | 0.234 | 0.828 | 1.31 | 0.149 | 1.13
35 | CCGACTCGGGCAAAGGTTACCATACTCAGTACGA | 2.04 | 3.36 | 1.68 | 0.702 | 3.21 | 1.6 | -0.126 | -0.375
36 | GCGACTTGGGCATCAGCAGGTTACCATAACTTAA | -0.0318 | -0.252 | -0.319 | -0.131 | -0.00546 | 0.236 | 0.128 | -0.321
37 | GCTATTAGTTGAAAGGGTAACCGAATGATTCTCG | 0.907 | 0.593 | 0.407 | 1.01 | 0.952 | 0.527 | 0.212 | -0.0669
38 | AGTCAAAGTTCATCTAAGTAACGTAAGATATGCT | 3.78 | 5.58 | 6.53 | 4.81 | 5.21 | 2.57 | -0.213 | 4.88
39 | AATACAGGGTCACTACGCCAGAGTAGGTACGAAT | 3.19 | 5.26 | 4.83 | 3.03 | 5.7 | 3.5 | 1.33 | 3.21
40 | CCTCGGAGGACAACAGTAGGTCAGAGCTGCCAGA | 2.54 | 1.94 | 2.24 | 0.271 | 0.593 | 1.67 | 0.256 | -0.109
41 | CAGCCTAGATCAGGGCCAGTATAGGAGGAACGTT | -0.147 | -0.262 | -0.227 | -0.728 | -0.559 | -0.634 | -0.417 | -0.384
42 | AATACAGGGTCACTAGGCCAGAATAGGTACGAAT | 3.3 | 5.17 | 4.76 | 2.85 | 5.58 | 3.41 | 1.4 | 2.52
43 | GCTGCTAGGTCAACTGATGGTCAGCAAAAGCTCG | 3.66 | 5.17 | 5.41 | 1.5 | 2.99 | 2.91 | 0.775 | 0.254
44 | TCTTGGAGGACACGAAGGTCAGAGCTTTCCAGAG | 3.54 | 3.23 | 3.69 | 0.774 | 1.83 | 2.89 | 0.692 | 1.13
45 | ACAGTCAGGTGATGAAGGTAACTCAGGCTATCAT | 0.23 | 0.23 | 0.365 | -0.243 | 0.405 | 1.19 | 0.0421 | -0.453
46 | GCTATTAGTTGTAAGGGCAACCGAATGATTCTCG | 1.47 | 0.411 | 0.637 | 0.96 | 0.441 | 1.73 | 1.18 | 0.507
47 | AGAACGAGGGCAATAAGTTGATAGCACGGGTGGC | 1.11 | 1.23 | 1.56 | 1.9 | 0.767 | 0.873 | -0.185 | 2.26
48 | GCTTACGGGTCAAAGATTATAGCATGAATAGAAT | 2.21 | 4.65 | 4.34 | 2.38 | 5.43 | 2.21 | -0.519 | 0.811
49 | ACTAGCAGGCCAAGGGTCACTCTAGATTAGTCCG | 3.64 | 3.81 | 3.34 | 0.668 | 3.3 | 2.32 | -0.0207 | 1.03
50 | AGAACGAGGGCAATGAGTAGATAGCACGGGTGGC | 0.9 | 1.33 | 1.4 | 1.67 | 1.14 | 0.671 | -0.3 | 0.678
51 | TCTTCTAGATCAATAGAGGTTAAGAAAGTGCGCT | 1.17 | 1.06 | 0.808 | 0.902 | 1.4 | 1.96 | -0.514 | 0.255
52 | AGAACGAGCGCACGCTGAGTTGATAGCAGAGTAG | -1.25 | -0.476 | -0.51 | -0.346 | -0.489 | -0.752 | -1.21 | -0.599
